Here are results for eight molecules from PubChem BioAssay (NCATS).

Where “and” joins values, the source holds several entries; their conditions need not be identical. Identical values can stand only once. Results filed as inconclusive are left out. Calls of active or inactive are those of the source. Unless noted, the call rests on the fitted dose curve; in most records, active means well fitted curve in the direction sought with a large enough effect; inconclusive means small, poorly fitted or top-dose-only effect, or another doubt; inactive means no such curve, though single readings can be large; an effect the other way counts as inactive or inconclusive.

The nature of assay [1]: qHTS for compounds that reverse cellular toxicity of Amyloid beta (A-beta) peptide in yeast: LOPAC Validation Assay (AID 720559).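 Further: plate controls were DMSO for no effect and equimolar ferric chloride plus clioquinol rescue for full effect.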 The gist of the method:
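OD600 growth readout after 48 hr at 30 C; A-beta-toxic yeast plus pinned compounds in medium. Normalization: DMSO = negative, equimolar FeCl3 + clioquinol = positive.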
For orientation: In qHTS, concentration-response curves come from the screen itself.

Assay [2] can be described thus: qHTS for Activators of Parkin Expression: LOPAC Validation Assay (NLuc Reporter) (AID 720572). The gist of the method:
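Compound effects on Parkin promoter activity were measured as NanoLuc luminescence after 24 h at 37 C. The neuronal reporter line also carried FLuc, which was read first. LOPAC compounds were tested at 7 concentrations, with normalization to DMSO (0%) and positive control (100%).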

Assay [3] in a line: qHTS for Activators of Parkin Expression: LOPAC Validation Assay (FLuc Reporter) (AID 720573). The gist of the method: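 FLuc luminescence read-out from a neuronal line expressing a Parkin-promoter-driven coincidence reporter. Cells treated 24 h at 37 C, 5% CO2 with compounds at 7 concentrations; signal increase normalized to DMSO and positive control.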
Assay [4] is described as follows: qHTS assay for small molecule agonists of the antioxidant response element (ARE) signaling pathway measured by Nrf2-dependant transcriptional activity (AID 720636; active means well fitted curve in the direction sought with a large enough effect in the repeat runs; an effect the other way counts as inactive or inconclusive;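 further: HepG2 cells with an ARE-driven luciferase reporter; % of control where 0% means no effect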). The gist of the method:
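HepG2 ARE-luc reporter line, 1% dialyzed FBS; 6 hr attachment at 37 C, compound pinned in, 16 hr at 37 C/5% CO2; ONE-Glo, 30 min RT, luminescence read.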

A short description of assay [5]: qHTS assay for small molecule agonists of the antioxidant response element (ARE) signaling pathway measured by Nrf2-dependant transcriptional activity - cell viability counter screen (AID 720653; active means well fitted curve in the direction sought with a large enough effect in the repeat runs; an effect the other way counts as inactive or inconclusive; further: on the % scale 0 is the no-effect control and ±100 the full control effect). To be noted: ARE-bla HepG2 viability, CellTiter-Glo ATP luminescence, 16 h; max response: stronger effect = lower value. The gist of the method:
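Cytotoxicity counter screen: intracellular ATP quantified by CellTiter-Glo luminescence in the same ARE-bla HepG2 plates, after 16 h compound exposure and a 2 h beta-lactamase substrate step.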

In assay [6] the target is T1, Hexokinase-4 (Homo sapiens) + Glucokinase regulatory protein (Homo sapiens) (UniProt P35557+Q14397). In words: qHTS assay for inhibitors of recombinant human GCK-GKRP interaction: Diaphorase-coupled assay (AID 743205). The gist of the method:
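Resorufin fluorescence (525/590 nm), read each minute over 30 min, reports GCK activity coupled via G6PDH and diaphorase. Reaction: 10 nM GST-GCK, 10 nM FLAG-GKRP, 5 mM glucose, 0.4 mM ATP, 0.15 mM NADP+, 0.1 mM resazurin.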

Assay [7] concerns the target T1, Hexokinase-4 (Homo sapiens) + Glucokinase regulatory protein (Homo sapiens). In words: qHTS assay for inhibitors of recombinant human GCK-GKRP interaction: ADP-Glo assay (AID 743206).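 Further: plate controls were DMSO plus enzyme for no effect and no enzyme for full effect.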 The gist of the method: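 Pin-transferred compounds meet a 15 nM GST-GCK/15 nM FLAG-GKRP/2 uM S6P mix (dispense concentrations). ATP is then added to 0.4 mM final with 5 mM glucose, and the reaction runs 60 min at room temperature. ADP is quantified luminescently.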

Assay [8] has the same target. In words: qHTS assay for inhibitors of recombinant human GCK-GKRP interaction: HTRF assay (AID 743207).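 Further: 0% = DMSO with GCK present and -100% = DMSO wells lacking GCK.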 The gist of the method:
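HTRF read-out (ex 320 nm; 615/665 nm emission) after 60 min RT equilibration of 5 nM GST-GCK, 5 nM FLAG-GKRP, 2 uM S6P, compound and anti-FLAG/anti-GST detection antibodies; signal normalized between DMSO wells with and without GCK.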

Assay [9] in a line: qHTS Assay for Identifying Gametocytocidal Compounds (AID 743244).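 Further: on the % scale 0 is the no-effect control and ±100 the full control effect; actives lower the fluorescent signal which means gametocytes are killed.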 To be noted: P. falciparum 3D7 stage III-V gametocytes, alamarBlue, 72 h; max response: stronger effect = lower value. The gist of the method: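 Late gametocytes (III–V), P. falciparum 3D7; 72 h drug, then 24 h alamarBlue; resazurin reduction read by fluorescence.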
Assay [10] can be described thus: qHTS assay for cell viability of HEK293 cells (AID 743288). Further: on the % scale 0 is the no-effect control and ±100 the full control effect; nearly all actives have a fitted effect of over 50% in size. Conditions: ATP luminescence (CellTiter-Glo), 18 h; max response: stronger effect = lower value. The gist of the method: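 ATP luminescence (CellTiter-Glo) reports metabolically competent cell number after parental HEK293 cells, 2,000/well, were treated with DMSO-dissolved compounds for 18 h at 37 C; reagent incubation 30 min, room temperature.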

The nature of assay [11]: qHTS assay for cell viability of the p53RE-bla HCT-116 cell line (AID 743292). Further: on the % scale 0 is the no-effect control and ±100 the full control effect; nearly all actives have a fitted effect of over 55% in size. The gist of the method:
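Luminescent ATP quantitation (CellTiter-Glo) served as the viability read-out; reagent was added after 16 h compound exposure at 37 C and read after 30 min at room temperature. Cells: p53RE-bla HCT-116, 4,000 per well.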

Assay [12] can be described thus: qHTS profiling of the MIPE4 collection as inhibitors of Plasmodium falciparum (3D7) proliferation (AID 743344; call rule not given here;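 further: scaled between DMSO vehicle wells and 0.29 µM artemisinin as full inhibition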). To be noted: P. falciparum 3D7 in erythrocytes, SYBR Green DNA fluorescence, 72 h; at 28.5 µM (top of the series) unless noted. The gist of the method:
(§1)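 Parasite DNA was quantified by SYBR Green I fluorescence (ex 485, em 535 nm) after overnight lysis in saponin/Triton buffer at room temperature. Cultures at 0.3% parasitemia and 2.5% hematocrit were first exposed to compound for 72 h at 37 C; signals were normalised to artemisinin (0.29 uM) and vehicle wells.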

Assay [13] in a line: qHTS profiling of the MIPE4 collection as inhibitors of Plasmodium falciparum (DD2) proliferation (AID 743345; call rule not given here). To be noted: P. falciparum Dd2 in erythrocytes, SYBR Green DNA, 72 h; at 28.5 µM (top of the series) unless noted. The gist of the method: as §1
Assay [14] can be described thus: qHTS profiling of the MIPE4 collection as inhibitors of Plasmodium falciparum (DD2) proliferation (Rep 2) (AID 743346; call rule not given here). To be noted: P. falciparum Dd2 in erythrocytes, SYBR Green DNA, 72 h; at 28.5 µM (top of the series) unless noted. The gist of the method:
as §1

A short description of assay [15]: qHTS assay for small molecule antagonists of the retinoid-related orphan receptor gamma (ROR-gamma) signaling pathway - cell viability counter screen (AID 720652; active means well fitted curve in the direction sought with a large enough effect in the repeat runs; an effect the other way counts as inactive or inconclusive;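 further: CHO reporter cells with doxycycline-induced ROR-gamma expression; compound exposure lasted 16 hr before ATP read; on the % scale 0 is the no-effect control and ±100 the full control effect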). The gist of the method:
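Steps: seed CHO cells bearing TET-inducible ROR and ROR response element-luciferase; rest 5 hr at 37 C; add compound, then doxycycline; incubate 16 hr; add CellTiter-Glo and read luminescence as ATP-based viability.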

T1 sequence (P35557 whole entry, looked up): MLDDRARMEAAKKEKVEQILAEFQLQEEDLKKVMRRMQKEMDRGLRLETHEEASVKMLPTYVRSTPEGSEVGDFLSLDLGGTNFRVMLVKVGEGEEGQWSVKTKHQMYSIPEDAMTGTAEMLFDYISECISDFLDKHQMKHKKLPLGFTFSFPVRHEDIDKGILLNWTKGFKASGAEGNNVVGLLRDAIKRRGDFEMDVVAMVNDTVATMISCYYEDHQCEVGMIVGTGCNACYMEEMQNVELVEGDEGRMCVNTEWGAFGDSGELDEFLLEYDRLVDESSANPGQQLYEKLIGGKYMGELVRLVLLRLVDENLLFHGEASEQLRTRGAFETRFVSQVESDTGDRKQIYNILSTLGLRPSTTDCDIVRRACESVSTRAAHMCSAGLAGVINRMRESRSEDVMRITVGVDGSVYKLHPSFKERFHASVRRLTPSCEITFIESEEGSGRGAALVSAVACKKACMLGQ
T1 sequence (Q14397 whole entry, looked up): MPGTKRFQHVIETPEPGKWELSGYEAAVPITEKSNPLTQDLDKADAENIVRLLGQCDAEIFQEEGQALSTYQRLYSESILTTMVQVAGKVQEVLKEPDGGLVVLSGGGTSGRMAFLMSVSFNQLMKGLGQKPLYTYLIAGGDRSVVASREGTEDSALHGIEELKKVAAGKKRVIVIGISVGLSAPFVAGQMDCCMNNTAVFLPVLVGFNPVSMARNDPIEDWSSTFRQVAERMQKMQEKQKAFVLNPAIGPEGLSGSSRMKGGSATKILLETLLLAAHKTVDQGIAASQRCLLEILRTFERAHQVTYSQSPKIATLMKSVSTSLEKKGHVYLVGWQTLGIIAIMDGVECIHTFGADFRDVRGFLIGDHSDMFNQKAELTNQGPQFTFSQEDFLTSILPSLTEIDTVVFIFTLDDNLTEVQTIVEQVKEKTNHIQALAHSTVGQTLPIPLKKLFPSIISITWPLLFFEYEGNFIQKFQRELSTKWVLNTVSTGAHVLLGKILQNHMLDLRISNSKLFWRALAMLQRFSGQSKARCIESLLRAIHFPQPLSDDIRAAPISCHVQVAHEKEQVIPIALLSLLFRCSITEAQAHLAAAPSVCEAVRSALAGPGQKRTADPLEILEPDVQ

In the case of `Cn1cnc2c1c(=O)[nH]c(=O)n2C`, the outcome in assay [1], in assay [2] and in assay [4] was inactive. Also, the Potency result in assay [3], in [6], in [7], in [8] and in assay [11] was “inactive” each time. Further, the max response in assay [5] is 4.98% (inactive); in assay [9], -9.46% (inactive) and -3.09% (inactive); in [10], -4% (inactive). Further, the parasite growth, % of DMSO control in [12] was 8.09%. In addition, the parasite growth remaining, % of DMSO control (lower = more inhibition) in [13] was determined as 7%. Moreover, the parasite growth, % of control (lower = inhibition) in [14] stood at 25.4%.

As to `CN(C)C(=O)C(CCN1CCC(O)(c2ccc(Cl)cc2)CC1)(c1ccccc1)c1ccccc1`, the result in [1] and in assay [2] was inactive. For the same molecule, the Potency result in assay [3] was “inactive”.

On to `COc1ccc(C2CNC(=O)C2)cc1OC1CCCC1` (stereo not given), for which the outcome in assay [1] and in assay [2] was inactive. Moreover, the Potency entry in assay [3], in [6], in [7] and in assay [8] was “inactive” in each case. Besides, the max response in [9] is 8.29% (inactive) and 32.6% (inactive). The same molecule came in with a parasite growth, % of DMSO control in assay [12] of 109%. In assay [13], the parasite growth remaining, % of DMSO control (lower = more inhibition) is 101%. For the same molecule, in assay [14], the parasite growth, % of control (lower = inhibition) stood at 116%.

With `CC(C)Cc1ccc(C(C)C(=O)O)cc1` (stereo not given), the molecule was classed as inactive in assay [1], in assay [2] and in assay [4]. Also, the Potency result in assay [3], in assay [6], in assay [7], in assay [8] and in assay [11] was “inactive” each time. Besides, the max response in assay [5] was 3.8% (inactive); in assay [9], 19.9% (inactive) and 9.6% (inactive); in assay [10] it was -10% (inactive). In assay [12], this molecule came in with a parasite growth, % of DMSO control of 112% [at 9.64 µM]. Moreover, the parasite growth remaining, % of DMSO control (lower = more inhibition) in assay [13] is 99.8% [at 9.64 µM]. For the same molecule, the parasite growth, % of control (lower = inhibition) in assay [14] was 162% [at 9.64 µM].

`Clc1ccc2nsnc2c1NC1=NCCN1`: the result in assay [1] and in assay [2] was inactive. The Potency entry in [3], in assay [6], in [7] and in assay [8] was “inactive” each time. In assay [9], the max response was 11.7% (inactive) and 4.37% (inactive). The molecule also gave a parasite growth, % of DMSO control in assay [12] of 73.6%. Further, the parasite growth remaining, % of DMSO control (lower = more inhibition) in assay [13] was 98.6%. Moreover, in [14], the parasite growth, % of control (lower = inhibition) turned out to be 45.7%.

Regarding `Cc1cn([C@H]2C=C[C@@H](CO)O2)c(=O)[nH]c1=O`, the molecule was called inactive in assay [1], in assay [2] and in assay [4]. Besides, the Potency result in [15], in assay [6], in assay [7], in [8] and in assay [11] was “inactive” in each case. Moreover, the max response was 6.12% (inactive) and 3.59% (inactive) and -11.2% (inactive) in [5]; 12.3% (inactive) and 14% (inactive) in assay [9]; -5.34% (inactive) and -4.2% (inactive) and -3.76% (inactive) in [10]. In addition, the parasite growth, % of DMSO control in [12] is 325% [at 57.5 µM]. Further, the parasite growth remaining, % of DMSO control (lower = more inhibition) in [13] amounted to 112% [at 57.5 µM]. The parasite growth, % of control (lower = inhibition) in assay [14] worked out at 140% [at 57.5 µM].

In the case of `CS(=O)(=O)Nc1ccc([N+](=O)[O-])cc1Oc1ccccc1`, the outcome in [1] and in assay [2] was inactive. The Potency entry in [3], in assay [6], in [7] and in assay [8] was “inactive” each time. Moreover, the max response in [9] is -0.179% (inactive) and 5.92% (inactive). This molecule came in with a parasite growth, % of DMSO control in [12] of 87.3%. Also, the parasite growth remaining, % of DMSO control (lower = more inhibition) in [13] amounted to 94.3%. In addition, in assay [14], the parasite growth, % of control (lower = inhibition) was found to be 84.4%.

As for `NCCc1cnc[nH]1`, the outcome in assay [1] and in assay [2] was inactive. In addition, the Potency result in assay [3], in assay [6], in [7] and in [8] was “inactive” throughout. The max response in [9] is 8.45% (inactive) and 33% (inactive). For the same molecule, the parasite growth, % of DMSO control in assay [12] was determined as 95.8%. In [13], the parasite growth remaining, % of DMSO control (lower = more inhibition) turned out to be 101%. Also, in [14], the parasite growth, % of control (lower = inhibition) was determined as 109%.
